Shown is part of a subset that was picked to be rich in hits.
RE007 growth inh = qHTS Assay for Inhibitors of the HIV-1 protein Vpr; 0.21% of 360,000 active; Potency, µM (top dose mostly 92.2 µM), for the others: at the top dose activity change, negative = less growth, most hits filed as inhibitors; S. pombe RE007 Vpr strain, BacTiter-Glo ATP luminescence, 24 h; AID 651644, 2012; active = well fitted falling curve with a large enough effect; inconclusive = small, poorly fitted or top-dose-only effect; inactive = no such curve, though single readings can be large or run the other way; note: potency is the fitted concentration of half-maximal effect; % is set by controls: 0 for no effect and ±100 for the full control effect; nearly all actives have a fitted effect of over 50% in size
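Fission yeast RE007 carrying one integrated HIV-1 vpr copy, seeded at OD 0.01 in PMG+AL medium with 23 nL pinned compound. Grown 24 h at 30 degrees; viability read by BacTiter-Glo luminescence after 5 min.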
Cycloheximide cs = Cycloheximide Counterscreen for Small Molecule Inhibitors of Shiga Toxin | max response, % | 12% of 300,000 active | cell reporter, cycloheximide protein synthesis inhibition counterscreen; in the data active = max response mostly above about 13%, no sharp cut-off; inactive = mostly below about 14%; note: read at 38.3 µM for the half of the compounds with a filed dose; 0% is about no effect
Giardia FBPA inh = qHTS Assay for Inhibitors of Fructose-1,6-bisphosphate Aldolase from Giardia Lamblia; 0.71% of 290,000 active; AID 2451, 2010; A8B2U2; Potency, µM (series often up to 59.6 µM), inactives show top-dose activity, negative = inhibition, hits mostly inhibitors; purified Giardia FBPA; note: potency is the fitted concentration of half-maximal effect; % is set by controls: 0 for no effect and ±100 for the full control effect; nearly all actives have a fitted effect of over 55% in size
Target sequence (A8B2U2 whole entry, looked up): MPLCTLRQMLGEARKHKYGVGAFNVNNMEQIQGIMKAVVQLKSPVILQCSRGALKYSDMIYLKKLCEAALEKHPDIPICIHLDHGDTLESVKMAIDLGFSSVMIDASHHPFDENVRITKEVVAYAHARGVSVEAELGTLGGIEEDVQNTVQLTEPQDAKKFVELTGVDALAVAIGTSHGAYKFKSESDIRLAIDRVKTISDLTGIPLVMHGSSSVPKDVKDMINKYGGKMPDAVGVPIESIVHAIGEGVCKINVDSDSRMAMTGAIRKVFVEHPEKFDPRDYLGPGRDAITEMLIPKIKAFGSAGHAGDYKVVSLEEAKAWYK
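40 nM FBPA preincubated 10 min at RT with compound (up to 57.5 uM final), then substrate plus GAPDH/TPI/NAD/arsenate coupling and diaphorase/resazurin added. Fluorescence read after 20 min at RT, 525/598 nm.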
LmPK inhibitor = qHTS Assay for Inhibitors of Leishmania Mexicana Pyruvate Kinase (LmPK); Q27686; 0.37% of 290,000 active; purified LmPK, Kinase-Glo ATP luminescence, 1 h; AID 1721, 2009; Potency, µM (highest dose often 57.5 µM), for inactives: at the highest dose activity change, negative = inhibition, hits mostly inhibitors; note: potency is the fitted concentration of half-maximal effect; % is set by controls: 0 for no effect and ±100 for the full control effect
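Purified LmPK (0.1 nM) converted ADP (0.1 mM) to ATP with PEP (0.5 mM) in imidazole buffer pH 7.2 with KCl and MgCl2, 1 h at room temperature. ATP was read by Kinase-Glo luminescence; data normalized to uninhibited and no-enzyme controls.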
Tb PYK inh = qHTS of Trypanosoma Brucei Inhibitors | 0.12% of 410,000 active | pyruvate kinase (Trypanosoma brucei), Q57TT1 | TbPYK enzyme, Kinase-Glo Plus ATP luminescence, 45 min | Potency, µM (top dose mostly 76.8 µM), for the others: at the highest dose activity, negative = inhibition, hits mostly inhibitors; note: potency is the fitted concentration of half-maximal effect; % is set by controls: 0 for no effect and ±100 for the full control effect; nearly all actives have a fitted effect of over 50% in size
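Glycolytic pyruvate kinase of T. brucei was incubated with substrate, test compound and 130 uM ADP for 45 minutes at room temperature. Luminescent Kinase-Glo Plus signal was measured after 10 minutes.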
Shiga toxin inh = A qHTS for Small Molecule Inhibitors of Shiga Toxin | Vero cells, Shiga toxin protein synthesis inhibition reporter | inhibition, % at 38.7 µM | 9.2% of 290,000 active; in the data active = inhibition mostly above about 28%, no sharp cut-off; inactive = mostly below about 43%; note: 0% is about no effect
An asterisk follows results filed as active; u = inconclusive; x = not tested or not shown; + = active, no number; [ ] = another dose, or the depositor's remark. Unless noted, calls come from the whole dose curve; as a rule, active = well fitted curve in the direction sought with a large enough effect; inconclusive = small, poorly fitted or top-dose-only effect, or another doubt; inactive = no such curve, though single readings can be large; an effect the other way counts as inactive or inconclusive.

SMILES	RE007 growth inh	Cycloheximide cs	Giardia FBPA inh	LmPK inhibitor	Tb PYK inh	Shiga toxin inh
CCN(CC(=O)Nc1ccc(NC(C)=O)cc1)C(=O)c1ccc(N2CCC(C)CC2)c([N+](=O)[O-])c1	-4%	x	x	x	3%	x
COc1ccc(-c2nsc(NC(=O)c3ccccc3Br)n2)cc1	x	x	x	x	-4%	x
CC1=C(C(=O)OCc2ccccc2)C(c2ccc3c(c2)OCO3)NC(=O)N1CCCC(=O)O (configuration not stated)	9%	x	x	x	-2%	x
Cc1ccc(C(=O)OC(C)C(=O)c2cc(C)c(C)cc2C)o1 (configuration not stated)	-11%	20*	x	2%	0%	27
O=C(Nc1ncc(Cl)cc1Cl)c1c(F)cccc1Cl	-6%	21	-5%	-3%	4%	66*
COC(=O)c1ccccc1NC(=O)c1cccc(NC(=O)c2ccc(Br)o2)c1C	7%	-2	4%	-5%	4%	10
O=C(Cc1c(F)cccc1Cl)NNC(=O)c1cccs1	15%	x	x	x	1%	x
CCn1c(SCC(=O)Nc2oc(C)c3c(C)n[nH]c(=O)c23)nnc1-c1ccco1	-9%	x	x	x	-8%	x
CC(=O)N1CCC(C(=O)Nc2ccc3c(c2)CCC3)CC1	-5%	-3	x	-3%	-1%	-16
CCCCNC(=O)c1cn(C)c2ccc(S(=O)(=O)N3CC(C)CC(C)C3)cc2c1=O (configuration not stated)	3%	-1	-4%	3%	0%	6
O=C(Nc1cccnc1)c1ccc(Oc2ccccc2)cc1	-8%	34*	-16%	u	3%	38*
CCOC(=O)c1csc(NC(=O)c2ccc(OCC)cc2)n1	4%	38*	0%	1%	5%	95*
CN(C)c1ccc(C(=O)c2ccc(O)cc2O)cc1	-29%	29*	10%	-20%	8%	54*
C=CCn1c(SCC(=O)Nc2cccnc2Cl)nnc1-c1ccc(C(C)(C)C)cc1	18%	13*	-2%	4%	-12%	31
Clc1ccc2nc(CSCc3ccccc3)cn2c1	8%	49*	-2%	-6%	-3%	99*
COc1cc(/C=N/Nc2nc3ccccc3s2)ccc1OC(=O)c1ccccc1F	2%	43*	-4%	-7%	-1%	+
CCOC(=O)N1CCN(C(=O)c2noc(C(C)C)c2[N+](=O)[O-])CC1	7%	-2	8%	0%	-3%	-12
O=[N+]([O-])c1ccc(N=Nc2c(O)[nH]c3ccc(F)cc23)cc1	15%	44*	12%	-8%	-21%	56*
O=C(Nc1ccncc1)Nc1ccc(Cl)cc1	-14%	33*	19%	5%	-18%	42
CCN(c1cccc(C)c1)S(=O)(=O)c1ccc2c(c1)N(C(C)=O)CCS2	8%	-2	x	-11%	0%	-11
COc1ccc(N2C(=O)CC(N3CCCC4CCCCC43)C2=O)cc1 (configuration not stated)	7.1µM*	-1	3%	-13%	-1%	-3
Cc1cc(C)c(NC(=O)Cc2ccc(-n3c(C)nc4cccnc43)cc2)c(C)c1	x	x	x	x	-2%[15.4 µM]	x
CCc1ccc(NC(=O)[C@H](C)NC(=O)C2CCN(C(=O)[C@@H](NC(=O)OC(C)(C)C)C(C)C)CC2)cc1	-1%	14*	10%	1%	-2%	53
COc1ccc(C(=O)NNC(=O)C(Cc2ccc(O)cc2)NC(=O)c2ccccc2NC(=O)c2ccc(OC)cc2)cc1 (configuration not stated)	-8%	1	-10%	-1%	-3%	47
COc1cccc(NC(=O)c2ccccc2-c2nc(-c3ccc(Cl)cc3)no2)c1	-2%	59*	1%	4%	-10%	62*
SMILES	RE007 growth inh	Cycloheximide cs	Giardia FBPA inh	LmPK inhibitor	Tb PYK inh	Shiga toxin inh
C=CCN(CC=C)S(=O)(=O)c1ccc(NC(=S)NC(=O)C2CC2)cc1	3%	-1	-15%	0%	1%	-4
CCN(CC)c1ccc(/C=C(\C#N)C(N)=O)cc1	22%	29*	1%	-2%	4%	71
COc1ccc(-n2nc([N+](=O)[O-])c(=NCCc3cccc(C)c3)n2O)cc1	11%	10	-13%	3%	2%	-1
O=C(COc1ccc(Cl)cc1)N1CCCC1	-4%	12*	-1%	-3%	-5%	37*
Cc1cccc(Nc2nc(-c3ccc(F)cc3)cs2)n1	8%	46*	-2%	-7%	-1%	105*
CC(=O)Nc1ccc(NC(=O)c2cc(S(=O)(=O)N3CCCCC3)ccc2N2CCOCC2)cc1	-7%	x	x	x	-14%	x
CCN(CC)C(=S)SCC(=O)c1ccc(Br)cc1	1%	107*	-4%	0%	3%	167*
CCOC(=O)Cc1csc(-n2sc3ccccc3c2=O)n1	-6%	38*	u	27%	u	33
CC(C(=O)N1CCN(C(=O)c2ccco2)CC1)n1sc2ccccc2c1=O (configuration not stated)	6%	20	3%	0%	0%	15
Brc1ccsc1/C=N/Nc1ccccc1	21%	x	x	x	-3%	x
O=C(N/N=C/c1ccc([N+](=O)[O-])o1)c1ccc2c(c1)OCO2	10%	9	-8%	1%	-3%	9
CC(C)Cc1cc(C(=O)Nc2cc(Cl)ccc2Cl)no1	-6%	-2	0%	-3%	-1%	7
CCCc1cc(=O)[nH]c(SC(C)C(=O)N2c3ccccc3CC2C)n1 (configuration not stated)	0%	x	x	x	4%	x
c1cc2c(cc1C1=NNC(=NC3CC3)SC1)OCCO2	u	-8	5%	11µM*	u	-20
Cc1ccc(OCCN2C(=O)CSC2=O)cc1	-29%	22*	4%	-6%	-10%	20
O=C(CC1OC(=O)c2ccccc21)Nc1ccccc1N1CCOCC1 (configuration not stated)	-13%	-4	5%	3%	4%	8
C/C(=N\NC(=O)c1ccccc1Cl)c1ccccn1	u	28*	u	1%	-6%	85*
COc1ccc(NC(=O)CCOc2ccccc2)c(OC)c1	-17%	20*	2%	0%	6%	32
Cc1cc(C)cc(NC(=O)N2CCC(CN3CCc4ccccc4C3)CC2)c1	x	x	x	x	7%	x
CCCCCn1c(=O)c(C(=O)Nc2ccccc2C)c(O)c2ccccc21	5%	34*	-5%	-1%	2%	x
CCCn1c(COc2ccccc2OC)nc2ccccc21	-26%	14*	-10%	9%	-11%	x
Cc1ccc(N/N=C(\C#N)C(=O)c2ccsc2)cc1	-12%	21*	-18%	6%	-7%	55

Bioassay records: PubChem, National Center for Advancing Translational Sciences (NCATS)
